Drawing on PubChem BioAssay (EPA / NIEHS), this text covers outcome and AC50 for 13 compounds.

“And” between values parts separate entries of the source, which are not always exact repeats. Identical values can stand only once. A structure can be active in one record and inactive in another. The source made the active and inactive calls. The calls were made as follows: active = hit-call score of the fitted dose curve at least 0.9, where 1 is the maximum; inactive = score below 0.9.

Read-out in assay [1]: Thrombomodulin, THBD (gene 7056)
Briefly: BSK_3C_Thrombomodulin: BioMAP Diversity Plus: 3C Assay for Thrombomodulin Biomarker Activity (AID 2283029). The note with it: primary human endothelial cells (HUVEC); actives raise or lower the signal. In short, it runs like this:
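Thrombomodulin ELISA, human primary HUVEC, 24 h post-dose; data fitted in both directions relative to DMSO.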

Read-out in assay [2]: Urokinase-type plasminogen activator receptor (uPAR), PLAUR (gene 5329)
Briefly: BSK_4H_uPAR: BioMAP Diversity Plus: 4H Assay for Urokinase-type plasminogen activator receptor (uPAR) Biomarker Activity (AID 2283030). The note with it: primary human endothelial cells (HUVEC); actives raise or lower the signal. An outline of the steps:
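Primary human umbilical vein endothelial cells were exposed to chemical for 24 h before cell-surface uPAR was quantified by ELISA. Activity was fitted bidirectionally against the DMSO negative control baseline.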

Read-out in assay [3]: Vascular endothelial growth factor receptor 2 (Homo sapiens) (UniProt P35968)
Briefly: BSK_4H_VEGFRII: BioMAP Diversity Plus: 4H Assay for Vascular endothelial growth factor receptor 2 (VEGFR2) Biomarker Activity (AID 2283031).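 As to AC50: cell-surface VEGFR2 protein level quantified by ELISA.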 The note with it: primary human endothelial cells (HUVEC); actives raise or lower the signal. In short, it runs like this: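 Primary human umbilical vein endothelial cells in the BioMAP 4H system were dosed with test chemical, and 24 h later VEGFRII was measured by ELISA. Activity was fitted bidirectionally against DMSO as negative control and baseline.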

Read-out in assay [4]: Human Leukocyte Antigen - DR isotype (HLADR), HLA-DRA (gene 3122)
Nature of the assay: BSK_BE3C_HLADR: BioMAP Diversity Plus: BE3C Assay for Human Leukocyte Antigen - DR isotype (HLADR) Biomarker Activity (AID 2283032). The note with it: primary human bronchial epithelial cells; actives raise or lower the signal. An outline of the steps:
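Signal came from an ELISA for HLA-DR in human bronchial epithelial primary cells harvested 24 h after treatment; gain- and loss-of-signal fitting used DMSO controls as reference.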

Read-out in assay [5]: Vascular cell adhesion molecule 1 (VCAM1), VCAM1 (gene 7412)
Briefly: BSK_4H_VCAM1: BioMAP Diversity Plus: 4H Assay for Vascular cell adhesion molecule 1 (VCAM1) Biomarker Activity (AID 2283033).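 As to outcome: cell-surface VCAM-1 protein measured by ELISA.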 The note with it: primary human endothelial cells (HUVEC); actives raise or lower the signal. In short, it runs like this: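 Endpoint derived from bidirectional fitting against DMSO controls of VCAM-1 ELISA signal in umbilical vein endothelial cells sampled at 24 h following treatment.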

Read-out in assay [6]: Interferon-gamma inducible Protein 10 (IP10), CXCL10 (gene 3627)
Briefly: BSK_BE3C_IP10: BioMAP Diversity Plus: BE3C Assay for Interferon-gamma inducible Protein 10 (IP10) Biomarker Activity (AID 2283034). The note with it: primary human bronchial epithelial cells; actives raise or lower the signal. An outline of the steps: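 Using primary human bronchial epithelial cultures, the assay captures IP-10 by ELISA one day (24 h) after exposure. Parallel SRB staining of total protein flags overt cytotoxicity. Fits run bidirectionally relative to DMSO.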

Read-out in assay [7]: Monokine induced gamma interferon (MIG), CXCL9 (gene 4283)
Nature of the assay: BSK_BE3C_MIG: BioMAP Diversity Plus: BE3C Assay for Monokine induced gamma interferon (MIG) Biomarker Activity (AID 2283035). The note with it: primary human bronchial epithelial cells; actives raise or lower the signal. An outline of the steps: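 ELISA read-out of MIG in human lung bronchial epithelial primary cultures, 24 h post-dosing. Bidirectional curve fit vs DMSO baseline.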

Read-out in assay [8]: Transforming growth factor beta 1 (TGFb1), TGFB1 (gene 7040)
Nature of the assay: BSK_BE3C_TGFb1: BioMAP Diversity Plus: BE3C Assay for Transforming growth factor beta 1 (TGFb1) Biomarker Activity (AID 2283036;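 as to outcome: TGF-b1 protein level measured by ELISA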). The note with it: primary human bronchial epithelial cells; actives raise or lower the signal. An outline of the steps:
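In this human primary bronchial epithelial system, an ELISA quantified TGF-b1 one day after dosing. Endpoint changes in either direction were fitted relative to DMSO.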

Read-out in assay [9]: Plasminogen activator inhibitor-1 (PAI1), SERPINE1 (gene 5054)
Nature of the assay: BSK_BE3C_PAI1: BioMAP Diversity Plus: BE3C Assay for Plasminogen activator inhibitor-1 (PAI1) Biomarker Activity (AID 2283037). The note with it: primary human bronchial epithelial cells; actives raise or lower the signal. An outline of the steps:
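PAI-1 biomarker levels in treated human bronchial epithelial cells are determined by ELISA at 24 h. Both increases and decreases relative to DMSO are fitted.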

Read-out in assay [10]: urokinase plasminogen activator (uPA), PLAU (gene 5328)
Briefly: BSK_BE3C_uPA: BioMAP Diversity Plus: BE3C Assay for urokinase plasminogen activator (uPA) Biomarker Activity (AID 2283038).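 Also: uPA protein level quantified by ELISA in cell cultures; uPA read one day after compound addition.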 The note with it: primary human bronchial epithelial cells; actives raise or lower the signal. In short, it runs like this:
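Human primary bronchial epithelial cells were exposed to chemical for 24 h, then uPA levels were measured by ELISA. Responses were fitted bidirectionally against DMSO as negative control and baseline. Parallel SRB staining of total protein gauged overt cytotoxicity.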

Regarding `CCON=C(CC)C1=C(O)CC(c2c(C)cc(C)cc2C)CC1=O` (stereo not given), the outcome in assay [1], in assay [2], in assay [3], in assay [4], in assay [5] and in assay [6] was inactive. Further, the outcome in [7], in [8], in assay [9] and in assay [10] was inactive.
Consider `C=CCC1=C(C)C(OC(=O)C2C(C=C(C)C)C2(C)C)CC1=O` (stereo not given), for which the result in assay [1], in [2], in [3], in assay [4], in assay [6] and in assay [7] was inactive. Also, the outcome in assay [8], in assay [9] and in [10] was inactive. Besides, the AC50 is 38.4 µM (active) and 32.8 µM (active) in assay [2]; 21 µM (active) and 29.4 µM (active) and 20 µM (active) in assay [3]; 15.7 µM (active) and 32.3 µM (active) and 30.9 µM (active) in assay [4]; 31.6 µM (active) [middle of 4 runs] in [5]; 35 µM (active) and 39 µM (active) in assay [6].
Take `CCCC1COC(Cn2cncn2)(c2ccc(Cl)cc2Cl)O1` (stereo not given): the result in [1], in assay [2], in [3], in [4], in assay [5] and in assay [6] was inactive. For the same compound, the outcome in assay [7], in assay [8], in assay [9] and in [10] was inactive.
For the compound `Cc1c(F)c(F)c(COC(=O)C2C(/C=C(\Cl)C(F)(F)F)C2(C)C)c(F)c1F` (stereo not given), the result in [1], in [2], in assay [3], in assay [4], in [5] and in assay [6] was inactive. Further, the outcome in assay [7], in assay [8], in assay [9] and in assay [10] was inactive.
Regarding `Cc1cc(Cl)ccc1OCC(=O)O`, the result in assay [1], in assay [2], in assay [3], in [4], in [5] and in assay [6] was inactive. In addition, the result in assay [7], in assay [8], in [9] and in [10] was inactive.
Take `CCCCNC(=O)n1c(NC(=O)OC)nc2ccccc21`: the result in assay [1], in [3], in [4], in assay [5], in assay [6] and in assay [7] was inactive. Besides, the result in assay [8], in [9] and in assay [10] was inactive. The AC50 in assay [2] was 9.62 µM (active).
For the compound `COC(=O)C(C)Oc1ccc(Oc2ccc(Cl)cc2Cl)cc1` (stereo not given), the result in assay [1], in assay [2], in assay [3], in assay [4], in assay [5] and in assay [6] was inactive. Moreover, the outcome in [7], in assay [8], in assay [9] and in assay [10] was inactive. Besides, the AC50 was 20 µM (active) in assay [3]; 9.71 µM (active) and 20 µM (active) in assay [4]; 32.5 µM (active) in assay [9].
As for `CO/C=C(/C(=O)OC)c1ccccc1Oc1cc(Oc2ccccc2C#N)ncn1`, the result in assay [1], in assay [2], in assay [3], in [7], in assay [8] and in assay [9] was inactive. Besides, the result in [10] was inactive. Moreover, the AC50 in [2] was 30.4 µM (active) and 30.6 µM (active) and 30.8 µM (active); in [3] it was 21.1 µM (active); in [4] it was 16.5 µM (active) [middle of 4 runs]; in [6], 21.1 µM (active) and 26.1 µM (active); in assay [9], 21.1 µM (active).
On to `COc1nc(C)nc(NC(=O)NS(=O)(=O)c2ccccc2Cl)n1`, for which the result in [1], in assay [2], in assay [3], in [4], in [5] and in assay [6] was inactive. For the same compound, the outcome in assay [7], in assay [8], in assay [9] and in assay [10] was inactive. For the same compound, the AC50 in assay [8] is 0.29 µM (active).
In the case of `CCCCOC(=O)c1ccccc1C(=O)OCCCC`, the outcome in assay [1], in assay [2], in assay [3], in assay [4], in assay [5] and in assay [6] was inactive. The result in assay [7], in assay [8], in [9] and in [10] was inactive.
On to `COc1nc(C)nc(NC(=O)NS(=O)(=O)c2ccccc2CCC(F)(F)F)n1`, for which the result in assay [1], in assay [2], in assay [3], in assay [4], in assay [5] and in [6] was inactive. Further, the outcome in assay [7], in [8], in [9] and in assay [10] was inactive.
For the compound `OC(c1ccc(Cl)cc1)(c1cncnc1)c1ccccc1Cl` (stereo not given), the result in assay [1], in assay [3], in assay [5], in assay [7], in assay [8] and in assay [9] was inactive. Also, in assay [10], the outcome was inactive. Besides, the AC50 is 18.3 µM (active) in assay [2], 25.9 µM (active) in assay [4] and 30.3 µM (active) in assay [6].
Take `C=CC1(C)OC(=O)N(c2cc(Cl)cc(Cl)c2)C1=O` (stereo not given): the outcome in [1], in [2], in assay [3], in assay [4], in [5] and in assay [6] was inactive. Further, the result in assay [7], in assay [8], in [9] and in assay [10] was inactive.

The AC50 is the concentration giving half of the maximal activity seen.
